# Experimental data published in PubChem BioAssay (NCATS).
# Values joined by “and” are separate entries in the source; they are usually repeats but may differ in a detail not shown here. Identical values can stand only once. Records with an inconclusive call do not appear. A call without a number means that no potency is given here. A number with no mark means an inactive call. Active and inactive are the calls of the source. Calls come from the whole dose curve; as a rule, active = well fitted curve in the direction sought with a large enough effect; inconclusive = small, poorly fitted or top-dose-only effect, or another doubt; inactive = no such curve, though single readings can be large; an effect the other way counts as inactive or inconclusive.
# Assays:
# MKL-1 = assay: qHTS assay to identify novel small-molecules to repurpose for Merkel cell carcinoma treatment (AID 1296009); conditions: MCC and control cell lines, CellTiter-Glo viability, 72 h; series mostly up to 46 µM; note: nearly all actives have a fitted effect of over 60% in size
# Method in brief: (§1)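 Cells exposed to NPC (8-point) and MIPE (11-point) compound dilutions for 72 hr at 37 degree celsius; viability read by CellTiter-Glo luminescence, normalized to no-cell and DMSO in-plate controls.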
# MKL-2 = assay: as above; conditions: MCC and control cell lines, CellTiter-Glo viability, 72 h; series mostly up to 46 µM
# Method in brief: as §1
# UISO = assay: as above; conditions: MCC and control cell lines, CellTiter-Glo viability, 72 h; series mostly up to 46 µM
# Method in brief: as §1
# WaGa = assay: as above; conditions: MCC and control cell lines, CellTiter-Glo viability, 72 h; series mostly up to 46 µM
# Method in brief: as §1
# C33A = assay: Primary qHTS to identify gynecologic anti-cancer compounds using libraries of approved drugs and bioactive compounds (AID 1345084); conditions: Gynecologic cancer cell panel viability, ATPlite luminescence, 48 h; series mostly up to 57.5 µM; note: nearly all actives have a fitted effect of over 55% in size
# Method in brief: (§2)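 48 h compound exposure at 37 C, 5% CO2; five-point qHTS. ATPlite luminescence readout of cell ATP.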
# CAOV3 = assay: as above; conditions: Gynecologic cancer cell panel viability, ATPlite luminescence, 48 h; series mostly up to 57.5 µM
# Method in brief: as §2
# CASKI = assay: as above; conditions: Gynecologic cancer cell panel viability, ATPlite luminescence, 48 h; series mostly up to 57.5 µM
# Method in brief: as §2
# Es-2 = assay: as above; conditions: Gynecologic cancer cell panel viability, ATPlite luminescence, 48 h; series mostly up to 57.5 µM
# Method in brief: as §2
# HeLa = assay: as above; conditions: Gynecologic cancer cell panel viability, ATPlite luminescence, 48 h; series mostly up to 57.5 µM
# Method in brief: as §2
# Hek293T = assay: as above; conditions: Gynecologic cancer cell panel viability, ATPlite luminescence, 48 h, control line for the selectivity index; series mostly up to 57.5 µM
# Method in brief: as §2
# JEG-3 = assay: as above; conditions: Gynecologic cancer cell panel viability, ATPlite luminescence, 48 h; series mostly up to 57.5 µM
# Method in brief: as §2
# OV90 = assay: as above; conditions: Gynecologic cancer cell panel viability, ATPlite luminescence, 48 h; series mostly up to 57.5 µM
# Method in brief: as §2
# PA-1 = assay: as above; conditions: Gynecologic cancer cell panel viability, ATPlite luminescence, 48 h; series mostly up to 57.5 µM
# Method in brief: as §2
# SKOV3 = assay: as above; conditions: Gynecologic cancer cell panel viability, ATPlite luminescence, 48 h; series mostly up to 57.5 µM
# Method in brief: as §2
# Tov-21-G = assay: as above; conditions: Gynecologic cancer cell panel viability, ATPlite luminescence, 48 h; series mostly up to 57.5 µM
# Method in brief: as §2
# Tov112D = assay: as above; conditions: Gynecologic cancer cell panel viability, ATPlite luminescence, 48 h; series mostly up to 57.5 µM
# Method in brief: as §2
# [1] = Drug repurposing screens with cells derived from glioblastoma tumor samples (AID 1345199); conditions: GBM patient neurospheres viability, ATP luminescence, 48 h; note: nearly all actives have a fitted effect of over 40% in size
# Method in brief: (§3)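 Four patient lines of CD133+ GBM neurospheres were screened at several concentrations; hits were retested in those lines plus three slower-growing GBM lines, using 48-hour treatment and ATP-based viability.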
# astro = assay: as above; conditions: viability, ATP luminescence, 48 h; series mostly up to 45.9 µM
# Method in brief: as §3
# [2] = at 45.9 µM (top of the series), tumour line B
# [3] = at 45.9 µM (top of the series), tumour line D
# [4] = at 46 µM (top of the series), tumour line A
# [5] = at 46.1 µM (top of the series), tumour line C
# Potency is the fitted concentration of half-maximal effect.
smiles,measurement,setting,value
CC(S)C(=O)NCC(=O)O (stereo not drawn),Potency,MKL-1,inactive
same,Potency,MKL-2,inactive
same,Potency,UISO,inactive
same,Potency,WaGa,inactive
same,Potency,C33A,inactive
same,Potency,CAOV3,inactive
same,Potency,CASKI,inactive
same,Potency,Es-2,inactive
same,Potency,HeLa,inactive
same,Potency,Hek293T,inactive
same,Potency,JEG-3,inactive
same,Potency,OV90,inactive
same,Potency,PA-1,inactive
same,Potency,SKOV3,inactive
same,Potency,Tov-21-G,inactive
same,Potency,Tov112D,inactive
same,"activity, negative = cell killing",[1]; [2],-0.523%
same,"activity, negative = cell killing",[1]; [3],-24.6%
same,"activity, negative = cell killing",[1]; [4],-28.9%
same,"activity, negative = cell killing",[1]; [5],-4.37%
same,Potency,astro,inactive
C=CCc1cc(OC)c(O)c(C(=O)NCCO)c1,Potency,MKL-1,inactive
same,Potency,MKL-2,inactive
same,Potency,UISO,inactive
same,Potency,WaGa,inactive
same,Potency,C33A,inactive
same,Potency,CAOV3,inactive
same,Potency,CASKI,inactive
same,Potency,Es-2,inactive
same,Potency,HeLa,inactive
same,Potency,Hek293T,inactive
same,Potency,JEG-3,inactive
same,Potency,OV90,inactive
same,Potency,PA-1,inactive
same,Potency,SKOV3,inactive
same,Potency,Tov-21-G,inactive
same,Potency,Tov112D,inactive
same,"activity, negative = cell killing",[1]; [2],-18.2%
same,"activity, negative = cell killing",[1]; [3],-1.66%
same,"activity, negative = cell killing",[1]; [5],2.37%
same,Potency,astro,inactive
O=C(O)c1cn(-c2ccc(F)cc2)c2cc(N3CCNCC3)c(F)cc2c1=O,Potency,MKL-1,inactive
same,Potency,MKL-2,inactive
same,Potency,UISO,inactive
same,Potency,WaGa,inactive
same,Potency,C33A,inactive
same,Potency,CAOV3,inactive
same,Potency,CASKI,inactive
same,Potency,Es-2,inactive
same,Potency,HeLa,inactive
same,Potency,Hek293T,inactive
same,Potency,JEG-3,inactive
same,Potency,OV90,inactive
same,Potency,PA-1,inactive
same,Potency,SKOV3,inactive
same,Potency,Tov-21-G,inactive
same,Potency,Tov112D,inactive
same,"activity, negative = cell killing",[1]; [2],-14.1%
same,"activity, negative = cell killing",[1]; [3],-2.04%
same,"activity, negative = cell killing",[1]; [5],0.795%
same,Potency,astro,inactive
Clc1ccc(C(Cn2ccnc2)OCc2ccsc2Cl)c(Cl)c1 (stereo not drawn),Potency,MKL-1,inactive
same,Potency,MKL-2,inactive
same,Potency,UISO,21.1 µM (active)
same,Potency,WaGa,inactive
same,Potency,C33A,inactive
same,Potency,CAOV3,inactive
same,Potency,CASKI,inactive
same,Potency,Es-2,inactive
same,Potency,HeLa,inactive
same,Potency,Hek293T,inactive
same,Potency,JEG-3,inactive
same,Potency,OV90,inactive
same,Potency,PA-1,inactive
same,Potency,SKOV3,inactive
same,Potency,Tov-21-G,inactive
same,Potency,Tov112D,inactive
S=c1nc[nH]c2nc[nH]c12,Potency,MKL-1,inactive
same,Potency,MKL-2,inactive
same,Potency,UISO,4.18 µM (active)
same,Potency,WaGa,1.19 µM (active) and 2.96 µM (active)
same,Potency,C33A,10 µM (active)
same,Potency,CASKI,2.51 µM (active)
same,Potency,Es-2,5.62 µM (active)
same,Potency,HeLa,5.62 µM (active)
same,Potency,Hek293T,15.8 µM (active)
same,Potency,JEG-3,3.55 µM (active)
same,Potency,OV90,7.08 µM (active)
same,Potency,PA-1,3.16 µM (active)
same,Potency,SKOV3,inactive
same,Potency,Tov-21-G,3.16 µM (active)
same,Potency,Tov112D,8.91 µM (active)
same,Potency,astro,inactive
Cc1nc2n(c(=O)c1CCN1CCC(c3noc4cc(F)ccc34)CC1)CCCC2,Potency,MKL-1,inactive
same,Potency,MKL-2,inactive
same,Potency,UISO,inactive
same,Potency,WaGa,inactive
same,Potency,CASKI,inactive
same,Potency,Es-2,inactive
same,Potency,HeLa,inactive
same,Potency,Hek293T,inactive
same,Potency,JEG-3,inactive
same,Potency,OV90,inactive
same,Potency,PA-1,inactive
same,Potency,SKOV3,inactive
same,Potency,Tov-21-G,inactive
same,Potency,Tov112D,inactive
same,"activity, negative = cell killing",[1]; [2],-28.4%
same,"activity, negative = cell killing",[1]; [5],-9.67%
same,Potency,[1]; tumour line A,3.55 µM (active)
same,Potency,[1]; tumour line D,11.2 µM (active)
same,Potency,astro,inactive
c1ccc2[nH]c(-c3cscn3)nc2c1,Potency,MKL-1,inactive
same,Potency,MKL-2,inactive
same,Potency,UISO,inactive
same,Potency,WaGa,inactive
same,Potency,C33A,inactive
same,Potency,CAOV3,inactive
same,Potency,HeLa,inactive
same,Potency,JEG-3,inactive
same,Potency,OV90,inactive
same,Potency,PA-1,inactive
same,Potency,SKOV3,inactive
same,Potency,Tov-21-G,inactive
same,Potency,Tov112D,inactive
same,"activity, negative = cell killing",[1]; [2],-26.3%
same,"activity, negative = cell killing",[1]; [5],7.08%
CC1Cc2ccccc2N1NC(=O)c1ccc(Cl)c(S(N)(=O)=O)c1 (stereo not drawn),Potency,MKL-1,inactive
same,Potency,MKL-2,inactive
same,Potency,UISO,inactive
same,Potency,WaGa,inactive
same,Potency,C33A,inactive
same,Potency,CASKI,inactive
same,Potency,Es-2,inactive
same,Potency,HeLa,inactive
same,Potency,Hek293T,inactive
same,Potency,JEG-3,inactive
same,Potency,OV90,inactive
same,Potency,PA-1,inactive
same,Potency,SKOV3,inactive
same,Potency,Tov-21-G,inactive
same,Potency,Tov112D,inactive
same,"activity, negative = cell killing","[1]; at 20 µM (top of the series), tumour line C",27.9%
same,"activity, negative = cell killing","[1]; at 21.2 µM (top of the series), tumour line B",-2.89%
same,"activity, negative = cell killing","[1]; at 21.2 µM (top of the series), tumour line D",1.12%
same,"activity, negative = cell killing",[1]; [2],9.62%
same,"activity, negative = cell killing",[1]; [3],-0.642%
same,"activity, negative = cell killing",[1]; [5],0.368%
same,Potency,astro,inactive
Cn1c(NCCN(CCO)CCCc2ccc([N+](=O)[O-])cc2)cc(=O)n(C)c1=O,Potency,MKL-1,inactive
same,Potency,MKL-2,inactive
same,Potency,UISO,inactive
same,Potency,WaGa,inactive
same,Potency,C33A,inactive
same,Potency,CAOV3,inactive
same,Potency,CASKI,inactive
same,Potency,Es-2,inactive
same,Potency,HeLa,inactive
same,Potency,Hek293T,inactive
same,Potency,JEG-3,inactive
same,Potency,OV90,inactive
same,Potency,PA-1,inactive
same,Potency,Tov-21-G,inactive
same,Potency,Tov112D,inactive
same,"activity, negative = cell killing",[1]; [2],-18.9%
same,"activity, negative = cell killing",[1]; [3],-12.5%
same,"activity, negative = cell killing",[1]; [5],-1.17%
same,Potency,[1]; tumour line A,7.08 µM (active)
same,Potency,astro,inactive
CCC[C@@H]1C[C@@H](C(=O)N[C@@H]([C@H]2O[C@H](SC)[C@H](O)[C@@H](O)[C@H]2O)[C@@H](C)O)N(C)C1,Potency,MKL-1,inactive
same,Potency,MKL-2,inactive
same,Potency,UISO,inactive
same,Potency,WaGa,inactive
same,Potency,C33A,inactive
same,Potency,CASKI,inactive
same,Potency,Es-2,inactive
same,Potency,HeLa,inactive
same,Potency,Hek293T,inactive
same,Potency,JEG-3,inactive
same,Potency,OV90,inactive
same,Potency,PA-1,inactive
same,Potency,Tov-21-G,inactive
same,Potency,Tov112D,inactive
same,"activity, negative = cell killing",[1]; [2],-4.01%
same,"activity, negative = cell killing",[1]; [3],5.06%
same,"activity, negative = cell killing",[1]; [4],-2.05%
same,"activity, negative = cell killing",[1]; [5],3.06%
same,Potency,astro,inactive
